This is one part of a sample in which hits are shown more often than they occur.
DENV2 CPE rescue = DENV2-induced cell death inhibition | DENV2-infected cells, cytopathic effect rescue, plate reader | CPE inhibition, % at 9.99 µM | hit rate 1.7% among 350,000 | AID 651640; in the data active means CPE inhibition above about 20%, passing the limit was not always enough; inconclusive means no clear call, values can overlap the other calls; tested in BHK-21 cells
Glyco luc inh = N-linked glycosylation inhibition; D54 ERlucT glycosylation luciferase reporter, 24 h; percent of 100 nM tunicamycin response; reporter increase, % at 12.5 µM; hit rate 0.23% among 360,000; AID 588692;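 active means mean luciferase reporter signal, scaled so untreated is 0 and the glycosylation-blocking control 100, at or above a set limit in every replicate; inconclusive means mean reaches the limit but not every replicate does; inactive means mean below the limit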;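 further: luciferase carries N-glycosylation sites so blocking glycosylation raises the light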
PglD inh = blocks C. jejuni PglD acetyltransferase activity | purified PglD enzyme, DTNB colorimetric CoA detection | inhibition, % at 12.5 µM | AID 602405 | hit rate 0.098% among 360,000; in the data active means inhibition above about 16%, passing the limit was not always enough; inconclusive means no clear call, values can overlap the other calls
Rtt109 HAT inh = C. albicans Rtt109 histone acetyltransferase inhibition. purified Rtt109/Vps75, ThioGlo CoA-SH fluorescence, 4 h. inhibition, % at 34.9 µM. hit rate 0.16% among 330,000;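 active means inhibition of at least 50% in every replicate; inconclusive means best replicate reaches 50% inhibition but some replicates fall short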
Target sequence (Q5AAJ8 whole entry, looked up): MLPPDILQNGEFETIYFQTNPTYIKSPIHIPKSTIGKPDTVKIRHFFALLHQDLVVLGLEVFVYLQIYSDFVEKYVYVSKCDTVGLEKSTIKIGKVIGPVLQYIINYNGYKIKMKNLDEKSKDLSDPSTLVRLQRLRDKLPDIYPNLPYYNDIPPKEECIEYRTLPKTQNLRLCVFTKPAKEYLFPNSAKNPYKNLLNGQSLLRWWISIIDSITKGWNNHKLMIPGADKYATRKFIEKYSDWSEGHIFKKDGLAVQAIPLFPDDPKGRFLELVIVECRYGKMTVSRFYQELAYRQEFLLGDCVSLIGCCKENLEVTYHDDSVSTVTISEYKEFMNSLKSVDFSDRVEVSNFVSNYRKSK
Hits are given with their value; ! = a repeat was not active.

What do the screens show for `CN(C)Cc1cn(CC[C@@H]2CC[C@H](NC(=O)Nc3ccc4c(c3)OCO4)[C@@H](CO)O2)nn1`?
DENV2 CPE rescue: inactive; PglD inh: inactive

How did CC(C)NC(=O)N(C)C[C@@H]1Oc2c(NC(=O)c3ccc(-c4nccs4)cc3)cccc2C(=O)N([C@H](C)CO)C[C@@H]1C do in these assays?
DENV2 CPE rescue: inactive; PglD inh: inactive

Results for COc1ccc(NC(=O)[C@@H]2CC=C[C@@H]3CCN(Cc4ccccc4)C(=O)[C@@H]32)cc1 ?
DENV2 CPE rescue: 25; Glyco luc inh: inactive; PglD inh: inactive; Rtt109 HAT inh: inactive

How did CON(C)C(=O)/C=C/CCCCNC(=O)OC(C)(C)C do in these assays?
DENV2 CPE rescue: 37.4; Glyco luc inh: inactive; PglD inh: inactive; Rtt109 HAT inh: inactive

What do the screens show for `COc1ccc(S(=O)(=O)N(C)C[C@H]2OCCCC[C@H](C)Oc3ccc(NS(=O)(=O)c4ccc(Cl)cc4)cc3C(=O)N([C@H](C)CO)C[C@H]2C)cc1`?
DENV2 CPE rescue: 21

What do the screens show for `C[C@@H]1CCCCO[C@H](CN(C)CC2CC2)[C@H](C)CN([C@@H](C)CO)C(=O)c2cc(NS(=O)(=O)c3cccs3)ccc2O1`?
DENV2 CPE rescue: 42

What do the screens show for `CC(=O)c1ccc(OCCCC(=O)Nc2cc(Cl)ccc2-n2cncn2)cc1`?
DENV2 CPE rescue: 56; Glyco luc inh: inactive; PglD inh: inactive; Rtt109 HAT inh: inactive

How did CN(C)CC#Cc1ccc([C@H]2[C@@H](CO)N3CCCCN(S(=O)(=O)c4ccccc4)C[C@@H]23)cc1 do in these assays?
DENV2 CPE rescue: 44; PglD inh: inactive

What do the screens show for `O=C(C[C@@H]1CC[C@@H]2[C@H](COC[C@@H](O)CN2C(=O)c2ccc3c(c2)OCO3)O1)NCCN1CCCC1`?
DENV2 CPE rescue: inactive

Results for CCO[C@H]1OC(C(=O)N2CCOCC2)=C[C@@H](c2cn(C(C)=O)c3ccccc23)[C@@H]1CCCO ?
DENV2 CPE rescue: 27!; Glyco luc inh: inactive; PglD inh: inactive; Rtt109 HAT inh: inactive

Results for N#CC1=C(S)N(c2ccccc2)C(c2cccs2)NC1=O (centres undefined) ?
DENV2 CPE rescue: inactive; Glyco luc inh: inactive; PglD inh: inactive; Rtt109 HAT inh: 109

How did Cc1ccc(S(=O)(=O)NC(=O)C2(C)CCN2C(=O)Cc2cccs2)cc1 (centres undefined) do in these assays?
DENV2 CPE rescue: 49; Glyco luc inh: inactive; PglD inh: inactive

What do the screens show for `COC(=O)C1=C(C)N(Cc2ccc(Br)cc2)C(=S)NC1c1cccc(F)c1` (centres undefined)?
DENV2 CPE rescue: 26

How did Cc1ccc(OCCNC(=O)/C=C/c2ccccc2)cc1 do in these assays?
DENV2 CPE rescue: 28; Glyco luc inh: inactive; Rtt109 HAT inh: inactive

Results for CCc1c(C2(O)CCCCC2)[nH]c2c(C(=O)OC)cc(Cl)cc12 ?
DENV2 CPE rescue: 30; Glyco luc inh: inactive; PglD inh: inactive; Rtt109 HAT inh: inactive

Results for COc1ccc(NC(=O)Nc2cccc3c2O[C@@H](CN(C)CC2CC2)[C@H](C)CN([C@@H](C)CO)C3=O)cc1 ?
DENV2 CPE rescue: inactive; PglD inh: inactive

Results for CNC[C@H]1OCCCC[C@@H](C)Oc2ccc(NC(=O)Nc3c(C)noc3C)cc2C(=O)N([C@@H](C)CO)C[C@@H]1C ?
DENV2 CPE rescue: inactive; PglD inh: inactive

How did CC1CCCN(C(=O)c2ccc(S(=O)(=O)Nc3ccccc3Cl)cc2)C1 (centres undefined) do in these assays?
DENV2 CPE rescue: 83; Glyco luc inh: inactive; PglD inh: inactive; Rtt109 HAT inh: inactive

What do the screens show for `Cc1cc(NS(=O)(=O)c2ccc(NC(=O)Cc3ccccc3)cc2)nc(C)n1`?
DENV2 CPE rescue: inactive; Glyco luc inh: inactive; PglD inh: inactive; Rtt109 HAT inh: inactive

How did CCCNC(=O)N1CC2(CCN(Cc3cccc(F)c3)CC2)c2c([nH]c3cc(OC)ccc23)[C@@H]1CO do in these assays?
DENV2 CPE rescue: inactive

How did C[C@@H]1CN([C@@H](C)CO)C(=O)c2cc(NC(=O)Cc3cn(C)c4ccccc34)ccc2O[C@@H]1CN(C)C(=O)Nc1cccc2ccccc12 do in these assays?
DENV2 CPE rescue: inactive; PglD inh: inactive

Results for CO[C@H]1CN(C)C(=O)c2ccc(NS(C)(=O)=O)cc2OC[C@@H](C)N(Cc2cccnc2)C[C@H]1C ?
DENV2 CPE rescue: inactive; PglD inh: inactive

Results for Cc1ccc(S(=O)(=O)N(C)C[C@@H]2Oc3ccc(NS(=O)(=O)c4ccccc4)cc3C(=O)N([C@H](C)CO)C[C@H]2C)cc1 ?
DENV2 CPE rescue: inactive; PglD inh: inactive

How did CCNC(=O)C[C@@H]1CC[C@@H]2[C@@H](COc3ccc(NC(=O)Nc4cccc(OC)c4)cc3C(=O)N2C)O1 do in these assays?
DENV2 CPE rescue: inactive; PglD inh: inactive

What do the screens show for `Cc1ccc(S(=O)(=O)NC(=O)C2(C)CCN2C(=O)c2ccc(C(F)(F)F)nc2C)cc1` (centres undefined)?
DENV2 CPE rescue: 51; Glyco luc inh: inactive; PglD inh: inactive

Results for O=C(c1ccccc1)N1CC2(C1)[C@H](c1ccccc1)[C@H](CO)N2Cc1ccccn1 ?
DENV2 CPE rescue: inactive

How did C[C@H]1C=C(C(=O)N2CCN(Cc3ccc4c(c3)OCO4)CC2)O[C@@H](OCc2ccc(CO)cc2)C1 do in these assays?
DENV2 CPE rescue: 24!; Glyco luc inh: inactive; PglD inh: inactive; Rtt109 HAT inh: inactive

What do the screens show for `COc1cc2[nH]c(=O)n3nc(-c4ccccc4)nc3c2cc1OC`?
Glyco luc inh: inactive; Rtt109 HAT inh: inactive

What do the screens show for `CO[C@H]1CN(C)C(=O)c2cc(NS(=O)(=O)CC(F)(F)F)ccc2OC[C@H](C)N(Cc2cccnc2)C[C@@H]1C`?
DENV2 CPE rescue: 37; PglD inh: inactive

Results for CC(=O)NC(CC(=O)NC1CCCc2ccccc21)c1ccccc1 (centres undefined) ?
DENV2 CPE rescue: inactive; Glyco luc inh: inactive; PglD inh: inactive; Rtt109 HAT inh: 57

How did O=C(CN1CCN(C(=O)c2cc(C3CC3)nn2-c2ccccc2)CC1)Nc1ccc(F)cc1 do in these assays?
DENV2 CPE rescue: inactive; Glyco luc inh: inactive; PglD inh: inactive

Results for O=C1NC(=O)/C(=C/c2cc3c(cc2Br)OCO3)S1 ?
DENV2 CPE rescue: 22; Glyco luc inh: inactive; PglD inh: inactive; Rtt109 HAT inh: inactive

What do the screens show for `CCC(=O)N(C)C[C@@H]1Oc2ncc(C#Cc3ccncc3)cc2C(=O)N([C@@H](C)CO)C[C@H]1C`?
DENV2 CPE rescue: inactive; PglD inh: inactive

Results for COC(=O)c1cccc(-n2sc3ccccc3c2=O)c1 ?
DENV2 CPE rescue: inactive; Glyco luc inh: inactive; PglD inh: inactive; Rtt109 HAT inh: 130.1

Results for O=C(N[C@@H]1CC[C@@H](CCNC(=O)C2CCC2)O[C@@H]1CO)c1ccncc1 ?
DENV2 CPE rescue: inactive; PglD inh: inactive

What do the screens show for `Cc1noc(C)c1NC(=O)Nc1ccc2c(c1)C(=O)N([C@@H](C)CO)C[C@H](C)[C@@H](CN(C)Cc1ccccc1)O2`?
DENV2 CPE rescue: 29.1; PglD inh: inactive

Screening data from PubChem BioAssay.
